Laboratory results from PubChem BioAssay AID1159580 (chemical genetic matrix, 2015).
Values joined by “and” are separate entries in the source; they are usually repeats but may differ in a detail not shown here. Equal entries are not always repeated. Among all 5,500 compounds or so, about 2,000 (36%) were called active. Not shown: some 18% with an inconclusive outcome. No stated cut-off is given here; in the data, active means normalized growth mostly below about 0.91 (no sharp cut-off); inconclusive means no clear call, values can overlap the other calls; inactive means mostly above about 0.92. The list shows a part of the results.

Experiment: chemical genetic growth profiling, strain panel (AID 1159580);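 further: tested at 20 µM; growth read once vehicle control cultures reached saturation at 30 °C; 1 = growth at the plate median or of vehicle wells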
Conditions: S. cerevisiae deletion strains, growth OD

Measured: normalized growth

Cn1c(=O)[nH]c2ncn(C)c2c1=O
inactive: locus YAL013W, strain DEP1, stronger effect = lower value 1.01 | locus YAL021C, strain ccr4, stronger effect = lower value 1.06 | locus YAL026C, strain drs2, stronger effect = lower value 0.985 | locus YAL030W, strain snc1, stronger effect = lower value 0.981 | locus YAL040C, strain CLN3, stronger effect = lower value 0.958 | locus YBL061C, strain skt5, stronger effect = lower value 0.99 | locus YBR009C, strain hhf1, stronger effect = lower value 0.995 | locus YBR021W, strain FUR4, stronger effect = lower value 1.04 | locus YBR023C, strain chs3, stronger effect = lower value 1 | locus YBR171W, strain sec66, stronger effect = lower value 0.95 | locus YBR229C, strain ROT2, stronger effect = lower value 1.01 | locus YBR231C, strain swc5, stronger effect = lower value 0.962 | locus YBR279W, strain paf1, stronger effect = lower value 0.993 | locus YCL011C, strain gbp2, stronger effect = lower value 0.966 | locus YCL016C, strain dcc1, stronger effect = lower value 1.03 | locus YCL029C, strain bik1, stronger effect = lower value 0.996 | locus YCL061C, strain MRC1 (second series), stronger effect = lower value 1.01 | locus YCL061C, strain MRC1, stronger effect = lower value 0.995 | locus YCL069W, strain vba3, stronger effect = lower value 0.968 | locus YCR088W, strain abp1, stronger effect = lower value 0.966 | locus YDL005C, strain med2, stronger effect = lower value 0.962 | locus YDL035C, strain GPR1, stronger effect = lower value 1.02 | locus YDL040C, strain nat1, stronger effect = lower value 0.962 | locus YDL074C, strain BRE1, stronger effect = lower value 1.05 | locus YDL101C, strain DUN1, stronger effect = lower value 1.01 | locus YDL134C, strain PPH21, stronger effect = lower value 1.02 | locus YDL185W, strain tfp1, stronger effect = lower value 0.996 | locus YDL192W, strain arf1, stronger effect = lower value 0.993 | locus YDR001C, strain nth1, stronger effect = lower value 0.968 | locus YDR069C, strain doa4, stronger effect = lower value 0.949 | locus YDR101C, strain arx1, stronger effect = lower value 1 | locus YDR137W, strain rgp1, stronger effect = lower value 0.988 | locus YDR150W, strain NUM1, stronger effect = lower value 1.02 and 0.997 | locus YDR159W, strain sac3, stronger effect = lower value 0.939 | locus YDR162C, strain NBP2, stronger effect = lower value 1 | locus YDR195W, strain ref2 0.95 | locus YDR297W, strain sur2, stronger effect = lower value 0.959 | locus YDR318W, strain mcm21, stronger effect = lower value 0.992 | locus YDR334W, strain swr1, stronger effect = lower value 0.975 | locus YDR335W, strain msn5, stronger effect = lower value 0.978 | locus YDR363W, strain ESC2, stronger effect = lower value 1.01 | locus YDR388W, stronger effect = lower value 0.989 | locus YDR392W, strain spt3, stronger effect = lower value 0.937 | locus YDR502C, strain sam2, stronger effect = lower value 0.993 | locus YEL003W, strain gim4, stronger effect = lower value 0.972 | locus YEL037C, strain rad23, stronger effect = lower value 0.968 | locus YEL061C, strain CIN8 (second series), stronger effect = lower value 0.959 | locus YEL061C, strain CIN8, stronger effect = lower value 1.01 | locus YER002W, strain NOP16, stronger effect = lower value 1.01 | locus YER015W, strain faa2, stronger effect = lower value 0.98 | locus YER016W, strain bim1, stronger effect = lower value 0.967 | locus YER110C, stronger effect = lower value 0.996 | locus YER111C, strain swi4, stronger effect = lower value 0.98 | locus YER155C, strain BEM2 (second series), stronger effect = lower value 0.959 | locus YER155C, strain BEM2, stronger effect = lower value 1.02 | locus YER167W, strain BCK2, stronger effect = lower value 1.01 | locus YFR010W, strain ubp6, stronger effect = lower value 0.962 | locus YGL078C, strain dbp3, stronger effect = lower value 0.989 | locus YGL086W, strain mad1, stronger effect = lower value 1 | locus YGL167C, strain pmr1, stronger effect = lower value 0.982 | locus YGL173C, strain kem1, stronger effect = lower value 0.97 | locus YGL227W, strain vid30, stronger effect = lower value 0.967 | locus YGL240W, strain doc1, stronger effect = lower value 0.958 | locus YGL248W, strain PDE1, stronger effect = lower value 1.01 | locus YGL253W, strain hxk2, stronger effect = lower value 0.958 | locus YGR078C, strain PAC10, stronger effect = lower value 1.02 and 0.978 | locus YGR135W, strain pre9, stronger effect = lower value 0.992 | locus YGR229C, strain SMI1, stronger effect = lower value 1.02 | locus YGR252W, strain gcn5, stronger effect = lower value 0.981 | locus YHR013C, strain ard1, stronger effect = lower value 0.986 | locus YHR027C, strain rpn1, stronger effect = lower value 0.98 | locus YHR030C, strain SLT2, stronger effect = lower value 1 | locus YHR079C, strain IRE1 (second series), stronger effect = lower value 0.987 | locus YHR094C, strain hxt1, stronger effect = lower value 0.992 | locus YHR129C, strain ARP1, stronger effect = lower value 1.02 | locus YHR142W, strain chs7, stronger effect = lower value 0.987 | locus YHR200W, strain rpn10, stronger effect = lower value 0.993 | locus YIL066C, strain RNR3, stronger effect = lower value 1.01 | locus YIL073C, strain SPO22, stronger effect = lower value 1 | locus YIL125W, strain kgd1, stronger effect = lower value 0.994 | locus YIR030C, strain dcg1, stronger effect = lower value 1 | locus YJL092W, strain hpr5, stronger effect = lower value 0.971 | locus YJL095W, strain BCK1 (second series), stronger effect = lower value 0.973 | locus YJL095W, strain BCK1, stronger effect = lower value 1.02 | locus YJL115W, strain asf1, stronger effect = lower value 0.969 | locus YJL129C, strain trk1, stronger effect = lower value 0.967 | locus YJL134W, strain LCB3, stronger effect = lower value 1 | locus YJL154C, strain vps35, stronger effect = lower value 0.969 | locus YJL164C, strain tpk1, stronger effect = lower value 1 | locus YJL166W, strain qcr8, stronger effect = lower value 0.972 | locus YJL168C, strain set2, stronger effect = lower value 0.99 | locus YJL187C, strain SWE1 (second series), stronger effect = lower value 1.01 | locus YJL187C, strain SWE1, stronger effect = lower value 0.986
